What all share (assay): NCI-60 one-dose screen, 48 h (100 = growth as untreated, 0 = no growth, -100 = all killed)
What all share (conditions): 10 µM unless noted

The test system of assay [1] is MOLT-4 leukemia.
The test system of assay [2] is SR leukemia.
In assay [3] the test system is RPMI-8226 leukemia.
Assay [4] relates to OVCAR-8 ovarian.
Assay [5] has as its system OVCAR-5 ovarian.
Assay [6] concerns OVCAR-4 ovarian.
Assay [7] relates to SK-OV-3 ovarian.
The subject of assay [8] is IGROV1 ovarian.
Assay [9] relates to OVCAR-3 ovarian.
The test system of assay [10] is HS 578T breast.
Assay [11] deals with NCI/ADR-RES ovarian.
The test system of assay [12] is T-47D breast.
In assay [13] the test system is BT-549 breast.
Assay [14] has as its system MDA-MB-435 melanoma.
The subject of assay [15] is SW-620 colon.
Assay [16] relates to MCF7 breast.
Assay [17] has as its system HCT-116 colon.
Assay [18] concerns KM12 colon.
Assay [19] relates to HCC-2998 colon.

Molecules are shown by their SMILES. This is part of a sample that, as a whole, favours compounds with a hit. Of some 83,000 tested, about 20% had one in any assay.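 The test compound was applied at a single concentration to cells in 96-well plates for 48 hours, and percent growth was recorded.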 Values without a mark were called inactive. Active and inactive are the calls of the source. The calls were made as follows: active = growth percent below 10; inactive = the rest.

As for `COc1ccc(/C=C\c2cc(OC)c(OC)c(OC)c2)cc1OCC(=O)Nc1nc2ccc(OC(F)(F)F)cc2s1`, the growth is 13.2% in assay [1]; 31.5% in assay [2]; 22.8% in assay [3]; 43.2% in [4]; 112% in assay [5]; 64.4% in assay [6]. Also, the growth in [7] is 48.4%; in assay [8], 30.3%; in [9], -30.7% (active); in assay [10] it was 12.5%; in assay [11] it was -7.34% (active); in [12] it was 22.4%. In addition, the growth in [13] is 58.7%; in assay [14], -30.2% (active); in [15], 25.1%; in [16] it was 24.3%; in assay [17] it was 19.5%; in [18], 19.2%.
On to `O=C1NC(=O)C(=Cc2cccn2CCCCCn2c3ccccc3c(=O)c3ccccc32)C(=O)N1`, for which the growth was 93.3% in assay [1]; 86.7% in [2]; 92% in [3]; 102% in assay [4]; 101% in assay [5]; 99.8% in assay [6]. The growth was 108% in [7]; 99.4% in [8]; 105% in assay [9]; 106% in assay [10]; 99.5% in assay [11]; 87.3% in [12]. Moreover, the growth in [13] was 104%; in assay [14] it was 97.7%; in assay [15], 105%; in assay [16] it was 84.7%; in assay [17], 82.2%; in assay [19], 105%. In assay [18], the growth is 103%.
Take `O=C(CC1(O)C(=O)N(Cc2ccccc2)c2ccc(F)cc21)c1ccc(C(=O)NCC2CCC3(CC2)OOC2(CCCCC2)OO3)cc1` (centres undefined): the growth in assay [1] is -48.9% (active); in assay [2] it was -44.8% (active); in [3], -29.7% (active); in assay [4] it was -30.5% (active); in [5], 4.61% (active); in assay [6], -32.4% (active). Further, the growth in [7] was 41.1%; in [8], -38.1% (active); in assay [9] it was -76.9% (active); in assay [10], -9.82% (active); in [11], -48.6% (active); in assay [12], -53.9% (active). Further, the growth was -19.7% (active) in [13]; -80.7% (active) in [14]; -62.3% (active) in [15]; 7.64% (active) in assay [16]; 4.47% (active) in [17]; 44.9% in assay [19]. For the same molecule, the growth in assay [18] is -68.1% (active).
`CC1=C(O)[C@@](C)(CCCCC[C@H](C)CCCCc2ccc(O)cc2)OOC1=O`: the growth in assay [1] is 86%; in assay [2] it was 50.1%; in assay [3], 85%; in assay [4], 93.4%; in assay [5], 103%; in assay [6] it was 100%. Moreover, the growth in assay [7] is 106%; in [8], -11.1% (active); in [9], 86.5%; in assay [10], 98.1%; in assay [11], 88.5%; in [12], 89%. Also, the growth was 97.4% in [13]; 82.6% in assay [14]; 109% in assay [15]; 98.8% in [16]; 88.6% in assay [17]; 115% in assay [19]. Further, in assay [18], the growth is 90.1%.
Consider `CC[C@H](NC(=O)[C@H]1CCCCN1C)C(=O)N(C)[C@H](C[C@@H](OC(C)=O)c1nc(C(=O)N[C@@H](Cc2ccccc2)C[C@H](C)C(=O)O)cs1)C(C)C`, for which the growth in assay [1] was 10.2%; in [2], 6.46% (active); in assay [3] it was 15.5%; in assay [4] it was 9.15% (active); in assay [5], 37.5%; in assay [6], 43.5%. The growth in [7] was 25.8%; in assay [8] it was 25.3%; in [9], -6.57% (active); in [10] it was 11.4%; in assay [11], 9.47% (active); in assay [12] it was 51.3%. Further, the growth was -15.6% (active) in [13]; -36.5% (active) in assay [14]; 22.4% in assay [15]; 16.9% in assay [16]; 0.18% (active) in assay [17]; 8.05% (active) in [19]. In [18], the growth is 7.87% (active).
In the case of `ClC1=C(Cl)C(Cl)(C2(Cl)C(Cl)=C(Cl)C(Cl)=C2Cl)C(Cl)=C1Cl`, the growth in assay [1] is -36.7% (active); in [2], -25.3% (active); in assay [3], -37.8% (active); in [4] it was 0.392% (active); in [5] it was 16.1%; in assay [6] it was -30.2% (active). Besides, the growth in assay [7] is 87.1%; in assay [8], -33.3% (active); in assay [9], -77.4% (active); in [10], 53.3%; in [11], 4.66% (active); in assay [12], -45.4% (active). For the same molecule, the growth is -12.3% (active) in [13]; -50.9% (active) in [14]; -52.8% (active) in [15]; -40.9% (active) in assay [16]; -73.4% (active) in assay [17]; 52.1% in assay [19]. Further, the growth in assay [18] is 84.5%.
With `COc1cccc(C=NC(Cc2cnc[nH]2)C(=O)O)c1O` (centres undefined), the growth is 120% in assay [1]; 132% in [2]; 48.1% in [3]; 81.1% in assay [4]; 85.5% in assay [5]; 95.9% in [6]. Also, the growth was 102% in assay [7]; 64.8% in assay [8]; 102% in [9]; 122% in assay [10]; 98.4% in assay [11]; 108% in assay [12]. The growth is 91.1% in assay [13]; 84.2% in [14]; 102% in assay [15]; 93.4% in assay [16]; 97.8% in [17]; 104% in [18].
Consider `O=C(Nc1ccc(O)cc1)C(Cl)(Cl)Cl`, for which the growth in [1] was 104%; in assay [2], 96.6%; in [3], 112%; in assay [4], 97.1%; in assay [5], 102%; in assay [6] it was 105%. Also, the growth in assay [7] is 98.2%; in assay [8], 100%; in assay [9], 124%; in [10], 112%; in assay [11], 99.4%; in assay [12], 89.5%. In addition, the growth was 91.2% in assay [13]; 103% in [14]; 110% in [15]; 99.1% in assay [16]; 103% in assay [17]; 103% in [18].

Source of the values: PubChem BioAssay (NCI).
